The source of these data is PubChem BioAssay (EPA / NIEHS).

Where “and” joins values, the source holds several entries; their conditions need not be identical. Equal entries are not always repeated. Some structures have more than one record in an assay (separate samples or runs), and their calls can disagree. Calls of active or inactive are those of the source. Rule for the calls: active = hit-call score of the fitted dose curve at least 0.9, where 1 is the maximum; inactive = score below 0.9.

Assay [1] has as its target Transcription factor E2F1 (Homo sapiens) (UniProt Q01094). The assay is described as follows: ATG_E2F_CIS: Attagene CIS-FACTORIAL HepG2 Assay for human E2F Transcription Factor 1 (AID 2282935). Particulars: HepG2 Attagene cis-reporter, E2F reporter RNA transcripts; actives raise or lower the signal. The method in brief:
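Measures reporter transcript levels via RT-PCR with capillary electrophoresis detection in HepG2 cells harboring cis-regulated reporter units; 24 h post-dose; bidirectional curve fitting with DMSO as baseline.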

Assay [2] can be described thus: ATG_E_Box_CIS: Attagene CIS-FACTORIAL HepG2 Assay for human Enhancer Box (E-box) (AID 2282936). The conditions noted are these: HepG2 E-box cis-reporter transcription, actives raise or lower the signal. Put shortly: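 First, HepG2 cells receive multiple cis-regulated reporter constructs by transient transfection. Next, chemicals are applied for 24 h. Finally, reporter mRNA is quantified via RT-PCR and capillary electrophoresis, with DMSO as baseline.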

Assay [3] is described as follows: ATG_M_61_CIS: Attagene CIS-FACTORIAL HepG2 Assay for M61 Transcription Factor (Internal Marker) (AID 2282937). The conditions noted are these: HepG2 Attagene CIS-FACTORIAL M61 internal marker reporter; actives raise or lower the signal. The method in brief:
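Using transiently transfected HepG2 liver cells, reporter transcript levels were assessed 24 h post-dosing by RT-PCR and capillary electrophoresis. Changes in either direction were fitted relative to DMSO controls.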

Assay [4] in a line: ATG_EGR_CIS: Attagene CIS-FACTORIAL HepG2 Assay for human Early Growth Response 1 (EGR1) (AID 2282938). Particulars: HepG2 Attagene CIS-FACTORIAL EGR reporter mRNA; actives raise or lower the signal. The method in brief:
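Fluorescent capillary-electrophoresis signal of reporter cDNA fragments serves as read-out. HepG2 cells bear transiently transfected cis-promoter reporter units and are exposed 24 h; gain- or loss-of-signal is fitted against DMSO.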

Assay [5] is described as follows: ATG_M_19_CIS: Attagene CIS-FACTORIAL HepG2 Assay for M19 Transcription Factor (Internal Marker) (AID 2282939). The conditions noted are these: HepG2 Attagene CIS-FACTORIAL M19 internal marker reporter; actives raise or lower the signal. The method in brief: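 Readout: fluorescent reporter-transcript fragments by capillary electrophoresis after RT-PCR. Human HepG2 liver cells carried transfected MRTU constructs reporting endogenous transcription-factor activity; exposure 24 h. Gain or loss of signal fitted relative to DMSO.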

The nature of assay [6]: ATG_ERE_CIS: Attagene CIS-FACTORIAL HepG2 Assay for Estrogen Response Element (ERE) (AID 2282940). The conditions noted are these: HepG2 ERE cis-reporter, Attagene RNA transcript; actives raise or lower the signal. Put shortly: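 Readout: reporter mRNA induction by RT-PCR, FAM-labelled primer extension, HpaI digestion and capillary electrophoresis, 24 h after dosing transfected HepG2 cells. Endogenous transcription factors act on cis-element-regulated reporters. Gain or loss fitted against DMSO.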

Assay [7] in a line: ATG_Ets_CIS: Attagene CIS-FACTORIAL HepG2 Assay for human Erythroblast Transformation Specific (ETS) (AID 2282941). Particulars: HepG2 ETS cis-reporter transcription, actives raise or lower the signal. Put shortly: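 After transient cis-reporter transfection, HepG2 cells receive test chemical for 24 h. Reporter mRNA levels, measured by RT-PCR and capillary electrophoresis fluorescence, are analysed bidirectionally relative to the DMSO baseline.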

Assay [8] concerns the target Hepatocyte nuclear factor 3-beta (Homo sapiens) (UniProt Q9Y261). The assay is described as follows: ATG_FoxA2_CIS: Attagene CIS-FACTORIAL HepG2 Assay for human Forkhead box A2 (FOXA2) (AID 2282942). Particulars: HepG2 cis-reporter transcription factor activity, 24 h; actives raise or lower the signal. The method in brief: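 Fluorescence signal of reporter cDNA fragments, separated by capillary electrophoresis, reflects endogenous transcription factor activity in transfected HepG2 after 24 h. Both increases and decreases fitted against DMSO.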

The nature of assay [9]: ATG_FoxO_CIS: Attagene CIS-FACTORIAL HepG2 Assay for human Forkhead box O (FoxO) (AID 2282943). The conditions noted are these: HepG2 Attagene cis-reporter, FoxO element, mRNA; actives raise or lower the signal. Put shortly: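 HepG2 cells transiently transfected with cis-element-driven reporter units report endogenous FoxO activity. After 24 h chemical exposure, reporter mRNA quantified by RT-PCR, fluorescent labeling, HpaI digestion and capillary electrophoresis; bidirectional fit versus DMSO.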

Assay [10] is described as follows: ATG_GATA_CIS: Attagene CIS-FACTORIAL HepG2 Assay for human GATA Binding Protein (AID 2282944). The conditions noted are these: HepG2 GATA cis-element reporter, Attagene multiplex mRNA; actives raise or lower the signal. The method in brief: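 Read-out: fluorescent reporter mRNA fragments resolved by capillary electrophoresis after RT-PCR. Human liver HepG2 cells carried transiently transfected cis-regulated reporter constructs; chemicals incubated 24 h; gain or loss of signal fitted relative to DMSO.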

The nature of assay [11]: ATG_GLI_CIS: Attagene CIS-FACTORIAL HepG2 Assay for human Zinc Finger Protein GLI1 (AID 2282945). Particulars: HepG2, Attagene cis-factorial reporter mRNA, GLI element; actives raise or lower the signal. The method in brief: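 Transiently transfected HepG2 cells report endogenous transcription factor activity via cis-element-driven reporter units. After 24 h compound exposure, reporter mRNA was measured by RT-PCR with capillary electrophoresis; bidirectional fitting against DMSO baseline.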

For assay [12], the target named is Bile acid receptor (Homo sapiens) (UniProt Q96RI1). In words: ATG_IR1_CIS: Attagene CIS-FACTORIAL HepG2 Assay for human Nuclear Receptor Subfamily 1 Group H Member 4 (NR1H4), IR1 submotif (AID 2282946). Particulars: IR1 reporter transcription, actives raise or lower the signal. The method in brief: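 HepG2 cells transiently transfected with multiple cis-promoter-driven reporter units to measure endogenous transcription factor activity; 24 h exposure. Reporter mRNA read by RT-PCR, FAM labelling, HpaI digestion and capillary electrophoresis. Bidirectional fit versus DMSO.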
Bile acid receptor (Homo sapiens), sequence (Q96RI1 whole entry, looked up): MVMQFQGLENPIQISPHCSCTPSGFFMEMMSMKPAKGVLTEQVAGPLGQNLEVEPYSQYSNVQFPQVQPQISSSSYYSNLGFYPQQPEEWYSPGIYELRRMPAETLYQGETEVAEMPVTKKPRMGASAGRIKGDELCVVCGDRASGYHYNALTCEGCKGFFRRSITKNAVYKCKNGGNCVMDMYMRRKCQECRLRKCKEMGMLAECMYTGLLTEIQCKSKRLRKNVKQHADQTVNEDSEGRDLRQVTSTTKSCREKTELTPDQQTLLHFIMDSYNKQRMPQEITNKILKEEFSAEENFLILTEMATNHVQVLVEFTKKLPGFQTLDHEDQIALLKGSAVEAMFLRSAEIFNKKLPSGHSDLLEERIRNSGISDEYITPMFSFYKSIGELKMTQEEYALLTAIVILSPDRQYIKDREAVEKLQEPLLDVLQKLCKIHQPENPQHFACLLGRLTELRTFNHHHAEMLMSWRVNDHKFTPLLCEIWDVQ

Assay [13] can be described thus: ATG_M_32_CIS: Attagene CIS-FACTORIAL HepG2 Assay for M32 Transcription Factor (Internal Marker) (AID 2282949).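 Note: background control marker of the multiplexed CIS panel rather than a real target.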 Particulars: HepG2 Attagene cis-factorial M32 reporter, mRNA; actives raise or lower the signal. The method in brief: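 Internal background marker read-out: RT-PCR/capillary electrophoresis fluorescence of reporter transcripts from transiently transfected HepG2 cells after 24 h chemical exposure. Activity fitted bidirectionally relative to DMSO negative control.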

Assay [14] in a line: ATG_M_06_CIS: Attagene CIS-FACTORIAL HepG2 Assay for M06 Transcription Factor (Internal Marker) (AID 2282950). The conditions noted are these: HepG2 Attagene CIS-FACTORIAL M06 internal marker reporter; actives raise or lower the signal. The method in brief: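 Terse: HepG2, transient MRTU transfection (FuGene 6), 24 h dosing; total RNA, oligo(dT) RT, PCR, FAM label, HpaI cut, capillary electrophoresis; bidirectional fit vs DMSO baseline; background-control endpoint.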

The target in assay [15] is Hypoxia-inducible factor 1-alpha (Homo sapiens) (UniProt Q16665). In words: ATG_HIF1a_CIS: Attagene CIS-FACTORIAL HepG2 Assay for human Hypoxia Inducible Factor 1 (HIF1A) (AID 2282951). Particulars: HepG2 Attagene cis-factorial HIF1a reporter transcription; actives raise or lower the signal. The method in brief: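 Endogenous-TF cis reporter readout, human HepG2 cells, 24 h incubation; mRNA detected via RT-PCR and capillary electrophoresis fluorescence; DMSO-normalised bidirectional fitting.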
Hypoxia-inducible factor 1-alpha (Homo sapiens), sequence (Q16665 whole entry, looked up): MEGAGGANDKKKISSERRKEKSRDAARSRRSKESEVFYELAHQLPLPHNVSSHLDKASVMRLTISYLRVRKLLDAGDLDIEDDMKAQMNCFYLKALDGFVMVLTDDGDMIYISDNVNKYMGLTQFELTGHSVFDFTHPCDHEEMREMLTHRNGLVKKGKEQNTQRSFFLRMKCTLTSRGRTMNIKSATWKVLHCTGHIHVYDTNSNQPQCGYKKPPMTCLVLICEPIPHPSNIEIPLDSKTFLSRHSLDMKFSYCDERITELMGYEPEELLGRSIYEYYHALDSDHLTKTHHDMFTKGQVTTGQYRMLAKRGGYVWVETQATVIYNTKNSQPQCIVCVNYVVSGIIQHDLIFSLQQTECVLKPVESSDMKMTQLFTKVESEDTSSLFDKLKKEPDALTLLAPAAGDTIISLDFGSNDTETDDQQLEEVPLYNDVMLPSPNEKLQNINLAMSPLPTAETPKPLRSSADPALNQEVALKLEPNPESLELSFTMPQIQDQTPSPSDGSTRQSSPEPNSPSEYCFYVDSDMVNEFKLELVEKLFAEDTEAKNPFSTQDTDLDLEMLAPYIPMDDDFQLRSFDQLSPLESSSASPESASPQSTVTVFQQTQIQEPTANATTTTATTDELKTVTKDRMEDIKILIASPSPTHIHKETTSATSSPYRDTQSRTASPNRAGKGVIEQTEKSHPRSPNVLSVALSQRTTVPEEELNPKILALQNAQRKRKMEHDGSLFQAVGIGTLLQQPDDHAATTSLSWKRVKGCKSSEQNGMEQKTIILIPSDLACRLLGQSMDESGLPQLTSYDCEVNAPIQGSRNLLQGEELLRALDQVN

Assay [16] concerns the target Hepatocyte nuclear factor 6 (Homo sapiens) (UniProt Q9UBC0). The assay is described as follows: ATG_HNF6_CIS: Attagene CIS-FACTORIAL HepG2 Assay for human Hepatocyte Nuclear Factor 6 (HNF6) (AID 2282952). Particulars: HepG2 Attagene cis-factorial HNF6 reporter transcription; actives raise or lower the signal. Put shortly: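 Transiently transfected HepG2 cells expressing cis-regulated reporter transcription units were exposed to chemical for 24 h in a 24-well format. Reporter transcript abundance was determined by fluorescence capillary electrophoresis.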

A short description of assay [17]: ATG_MRE_CIS: Attagene CIS-FACTORIAL HepG2 Assay for human Metal Responsive Element (MRE) (AID 2282954). The conditions noted are these: HepG2 MRE cis-reporter transcription, Attagene multiplex; actives raise or lower the signal. Put shortly:
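Fluorescent reporter fragments separated by capillary electrophoresis give mRNA induction for the MRE unit after 24 h treatment of transfected HepG2 cells. Endogenous transcription-factor activity is read; DMSO serves as negative control and baseline.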

A short description of assay [18]: ATG_ISRE_CIS: Attagene CIS-FACTORIAL HepG2 Assay for human Interferon Regulatory Factor 1 (IRF1) binding to an Interferon-Stimulated Response Element (ISRE) (AID 2282948). The conditions noted are these: HepG2 ISRE cis-reporter (Attagene), mRNA transcription readout; actives raise or lower the signal. Put shortly: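 Quantitation relies on labelled RT-PCR fragments separated by capillary electrophoresis. Human HepG2 cells bearing cis-promoter reporter constructs were treated 24 h; DMSO served as baseline for bidirectional fitting.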

The target of assay [19] is Heat shock factor protein 1 (Homo sapiens) (UniProt Q00613). The assay is described as follows: ATG_HSE_CIS: Attagene CIS-FACTORIAL HepG2 Assay for human Heat Shock Transcription Factor 1 (HSE) (AID 2282953). The conditions noted are these: HepG2 HSE cis-reporter, Attagene RNA transcription; actives raise or lower the signal. The method in brief:
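Read-out: fluorescence of reporter-specific RT-PCR fragments separated by capillary electrophoresis. HepG2 carrying transfected cis-element reporter units; 24 h dosing; activity fitted in both directions relative to DMSO baseline.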

Hepatocyte nuclear factor 6 (Homo sapiens), sequence (Q9UBC0 whole entry, looked up): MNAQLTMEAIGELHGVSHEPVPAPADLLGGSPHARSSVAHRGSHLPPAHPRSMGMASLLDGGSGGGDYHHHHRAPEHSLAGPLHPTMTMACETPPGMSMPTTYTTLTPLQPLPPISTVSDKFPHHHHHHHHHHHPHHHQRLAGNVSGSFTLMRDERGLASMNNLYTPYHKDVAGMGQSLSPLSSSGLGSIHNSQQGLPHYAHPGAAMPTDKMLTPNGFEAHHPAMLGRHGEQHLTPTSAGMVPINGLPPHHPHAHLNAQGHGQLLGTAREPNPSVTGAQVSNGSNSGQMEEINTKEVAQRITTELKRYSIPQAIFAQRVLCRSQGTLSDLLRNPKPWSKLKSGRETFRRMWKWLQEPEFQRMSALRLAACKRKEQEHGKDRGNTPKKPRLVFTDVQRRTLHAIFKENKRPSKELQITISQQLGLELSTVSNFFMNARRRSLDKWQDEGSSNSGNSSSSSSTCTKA
Transcription factor E2F1 (Homo sapiens), sequence (Q01094 whole entry, looked up): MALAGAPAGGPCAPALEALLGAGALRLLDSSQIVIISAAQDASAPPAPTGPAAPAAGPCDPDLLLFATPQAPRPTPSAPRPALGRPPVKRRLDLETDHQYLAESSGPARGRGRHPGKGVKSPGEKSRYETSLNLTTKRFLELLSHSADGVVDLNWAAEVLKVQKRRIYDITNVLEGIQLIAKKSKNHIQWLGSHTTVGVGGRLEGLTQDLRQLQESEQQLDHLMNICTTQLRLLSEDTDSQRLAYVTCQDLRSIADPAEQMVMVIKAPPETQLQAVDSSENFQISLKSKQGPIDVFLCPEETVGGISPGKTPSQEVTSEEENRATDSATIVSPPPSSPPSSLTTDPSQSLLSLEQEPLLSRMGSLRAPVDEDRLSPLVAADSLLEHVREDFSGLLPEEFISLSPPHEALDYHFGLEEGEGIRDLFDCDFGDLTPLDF
Hepatocyte nuclear factor 3-beta (Homo sapiens), sequence (Q9Y261 whole entry, looked up, the tested form may be a part): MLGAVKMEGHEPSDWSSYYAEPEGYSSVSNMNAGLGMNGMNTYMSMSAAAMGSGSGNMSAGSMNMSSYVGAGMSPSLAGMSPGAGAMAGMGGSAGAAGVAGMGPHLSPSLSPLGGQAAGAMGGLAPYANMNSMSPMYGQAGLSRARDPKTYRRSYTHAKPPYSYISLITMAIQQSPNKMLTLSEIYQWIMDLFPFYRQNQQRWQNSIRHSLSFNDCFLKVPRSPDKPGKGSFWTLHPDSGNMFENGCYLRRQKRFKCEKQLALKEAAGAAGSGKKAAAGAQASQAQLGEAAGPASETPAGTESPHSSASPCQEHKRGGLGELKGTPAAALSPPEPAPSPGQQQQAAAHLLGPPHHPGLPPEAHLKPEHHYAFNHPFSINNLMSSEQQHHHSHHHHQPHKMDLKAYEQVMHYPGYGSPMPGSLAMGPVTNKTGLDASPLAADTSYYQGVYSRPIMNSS
Heat shock factor protein 1 (Homo sapiens), sequence (Q00613 whole entry, looked up, the tested form may be a part): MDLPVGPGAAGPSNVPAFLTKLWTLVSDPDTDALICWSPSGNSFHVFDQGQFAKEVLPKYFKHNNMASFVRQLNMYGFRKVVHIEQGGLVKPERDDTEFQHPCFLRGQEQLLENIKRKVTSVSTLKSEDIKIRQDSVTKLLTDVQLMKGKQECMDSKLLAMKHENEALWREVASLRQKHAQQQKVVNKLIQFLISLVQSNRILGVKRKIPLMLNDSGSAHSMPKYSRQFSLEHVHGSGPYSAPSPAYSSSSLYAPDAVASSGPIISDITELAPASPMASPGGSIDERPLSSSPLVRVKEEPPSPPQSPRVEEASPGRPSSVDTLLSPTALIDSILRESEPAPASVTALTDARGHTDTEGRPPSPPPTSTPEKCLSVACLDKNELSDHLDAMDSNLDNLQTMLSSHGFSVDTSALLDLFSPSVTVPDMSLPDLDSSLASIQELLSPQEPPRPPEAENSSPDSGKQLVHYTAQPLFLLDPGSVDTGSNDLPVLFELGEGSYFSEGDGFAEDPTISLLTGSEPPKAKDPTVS

As for `CC#C[C@]1(O)CC[C@H]2[C@@H]3CCC4=CC(=O)CCC4=C3[C@@H](c3ccc(N(C)C)cc3)C[C@@]21C`, the compound was called inactive in [1], in [2], in [3], in assay [5], in [6] and in assay [7]. For the same compound, the result in assay [8], in [9], in assay [10], in assay [11], in assay [12] and in [13] was inactive. In addition, the compound was classed as inactive in assay [14] and in [16]. In addition, the AC50 – broadly, the midpoint of the concentration-response curve, whichever way the signal moves – was 9.86 µM (active) [middle of 4 runs] in assay [4]; 8.92 µM (active) in assay [7]; 58.4 µM (active) in [8]; 100 µM (active) and 134 µM (active) in assay [11]; 8.96 µM (active) and 9.17 µM (active) and 10.6 µM (active) in assay [12]; 8.4 µM (active) [middle of 4 runs] in assay [15]. Also, the concentration at half-maximal activity (AC50) in assay [17] was 21.3 µM (active) [middle of 4 runs].

On to `CCCOc1sc(C(=O)N2CCC(c3cc(CN)ccc3F)CC2)c(C)c1Br`, for which the compound was called inactive in assay [1], in assay [2], in assay [3], in assay [4], in assay [5] and in assay [7]. Besides, the compound was classed as inactive in assay [8], in [9], in assay [10], in assay [11], in assay [18] and in [13]. For the same compound, the compound was called inactive in assay [14], in [16], in assay [19] and in assay [17]. Moreover, the results for the AC50 in assay [6], in assay [12] and in [15] were 2.72 µM (active), 1.12 µM (active) and 3.7 µM (active), respectively.

`CC(C)(C)CC(C)(C)c1ccc(O)c(-n2nc3ccccc3n2)c1`: the outcome in assay [1], in [2], in [3], in assay [4], in assay [5] and in assay [6] was inactive. Further, the call in assay [7], in assay [8], in assay [9], in assay [10], in assay [11] and in [12] was inactive. Moreover, the result in [18], in assay [13], in assay [14], in [15], in assay [16] and in [19] was inactive. The result in assay [17] was inactive.
